Results reported in PubChem BioAssay (NCI).
This is part of a sample that, as a whole, favours compounds with a hit. Of some 83,000 tested, about 20% had one in any assay.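 Activity criterion: percent growth below 10, measured after cells in 96-well plates were exposed to a single compound concentration for 48 hours.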 Values without a mark were called inactive. The source made the active and inactive calls.

Experiments:
Assay in all cases: NCI-60 one-dose screen, 48 h (100 = growth as untreated, 0 = no growth, -100 = all killed)
Settings in all cases: 10 µM
SK-MEL-2 melanoma = test system: SK-MEL-2 melanoma
EKVX NSCLC = test system: EKVX NSCLC
SN12C renal = test system: SN12C renal
UO-31 renal = test system: UO-31 renal
TK-10 renal = test system: TK-10 renal
ACHN renal = test system: ACHN renal
CAKI-1 renal = test system: CAKI-1 renal
A498 renal = test system: A498 renal
MOLT-4 leukemia = test system: MOLT-4 leukemia
CCRF-CEM leukemia = test system: CCRF-CEM leukemia

Structure (SMILES) | growth (SK-MEL-2 melanoma) | growth (EKVX NSCLC) | growth (SN12C renal) | growth (UO-31 renal) | growth (TK-10 renal) | growth (ACHN renal) | growth (CAKI-1 renal) | growth (A498 renal) | growth (MOLT-4 leukemia) | growth (CCRF-CEM leukemia)
CC[C@H]1OC(=O)[C@H](C)[C@@H](O[C@H]2C[C@@](C)(OC)[C@@H](O)[C@H](C)O2)[C@H](C)[C@@H](O[C@@H]2O[C@H](C)C[C@H](N(C)C)[C@H]2O)[C@](C)(OC)C/C(C)=C2/O[C@@]1(C)C=C2C | -17.3% (active) | 75% | 76.9% | 50.5% | 97.4% | 24.5% | 21.7% | 83.9% | 1.08% (active) | –
Cc1ccc(/C=C2/C(=O)N(C)c3ccc(S(=O)(=O)Nc4ccc(C(C)(C)C)cc4)cc32)s1 | 94.3% | 103% | 78.9% | 73.4% | 90.9% | 56% | 45% | 90.8% | 73.3% | –
O=c1cn[nH]c2ccc(Br)cc12 | 103% | 108% | 105% | 78.9% | 95.4% | 103% | 113% | – | 86.5% | 96.1%
COc1ccc(-c2nn(-c3cccc(Cl)c3)cc2-c2nc(N)[nH]c(=O)c2C#N)cc1 | 70.9% | 31.8% | 84.9% | 29.7% | 110% | 87.5% | 30.6% | – | 53.7% | 61.6%
Cc1ccc(/C=C/C(=O)C(=O)/C=C/c2ccc(C)cc2)cc1 | 105% | 92.7% | 105% | 89.7% | 92% | 104% | 94.8% | 101% | 91.8% | –
COc1ccc(-c2nn(-c3cccc(Cl)c3)cc2-c2c(C#N)c(=O)n3[nH]c(-c4ccccc4)nc3c2C#N)cc1 | 88.6% | 35.9% | 104% | 82.5% | 123% | 101% | 62.9% | – | 61.6% | 74.4%
CC(C)(C)OC(=O)CN1CCc2c(sc3ncnc(N/N=C/c4ccccc4Br)c23)C1 | 87.4% | 44.5% | 73.3% | 37.6% | 90.8% | 56.6% | 51.3% | 77% | 11.1% | –
N#Cc1c(-c2ccc(Cl)cc2)n(O)c2ccccc12 | 8.25% (active) | 30.2% | 16.1% | 11% | 66.6% | 35.4% | 20.7% | – | 18.1% | 16.2%
C=CCN(CC=C)C(=O)[C@H](CC)[C@@H]1CC[C@@H](C)[C@@H]([C@H](C)[C@@H](O)[C@@H](C)C(=O)[C@H](CC)C2O[C@]3(C=C[C@@H](O)[C@]4(CC[C@@](C)([C@H]5CC[C@](O)(CC)[C@H](C)O5)O4)O3)[C@H](C)C[C@@H]2C)O1 (stereo partly drawn) | -7.12% (active) | -5.86% (active) | 6.36% (active) | -12.6% (active) | 16.2% | 5.93% (active) | 1.41% (active) | -2.03% (active) | 19.4% | –
CCn1c(SCc2ccc(C)cc2)nnc1-c1nn(-c2ccc(Cl)cc2Cl)c(-c2ccc(Cl)cc2)c1C | 4.93% (active) | 10.4% | 1.66% (active) | 9.59% (active) | 18.1% | 2.32% (active) | 40.5% | 18.9% | 2.46% (active) | –
Cc1cc(O)ccc1C1=NN(c2ccc(S(C)(=O)=O)cc2)C(=O)CC1 | 68.7% | 72.2% | 90.3% | 48.8% | 105% | 79.7% | 25.4% | – | 52.7% | 69.7%
CC(C)(C)c1ccc(S(=O)(=O)Oc2ccc(NC(=O)C3CCCCC3)cc2)cc1 | 31.6% | 23.8% | 60.2% | 38% | 57.8% | 25.7% | 58.3% | 90% | 33.5% | –
CC1=CC2C(C(O)CC3(C)C2CC(C)C32OCOC23COCO3)C2(C)C/C(=C/O)C(=O)C=C12 (stereo not drawn) | 76.1% | 48.8% | 26.2% | 10.5% | 42.7% | 8.9% (active) | 67.6% | – | -32.8% (active) | -3.03% (active)
C/C(=C/CCC(C)[C@@H]1CC[C@]2(C)C3=C(CC[C@@]12C)[C@@]1(C)CCC(=O)C(C)(C)[C@@H]1CC3)C(=O)O (stereo partly drawn) | -52.1% (active) | -76.5% (active) | -77.5% (active) | -95.5% (active) | -86.1% (active) | -93.5% (active) | -92.8% (active) | – | -35.3% (active) | -21% (active)
N#CC1=CC2CN(Cc3ccccc3)C1C1C(=O)N(c3ccccc3)C(=O)C21 (stereo not drawn) | 105% | 94.7% | 100% | 74.7% | 96.2% | 103% | 101% | – | 89.5% | 97.2%
CCCCN(CCCC)C(=O)[C@H](CC)[C@@H]1CC[C@@H](C)[C@@H]([C@H](C)[C@@H](O)[C@@H](C)C(=O)[C@H](CC)C2O[C@]3(C=C[C@@H](O)[C@]4(CC[C@@](C)([C@H]5CC[C@](O)(CC)[C@H](C)O5)O4)O3)[C@H](C)C[C@@H]2C)O1 (stereo partly drawn) | -12.4% (active) | -8.73% (active) | 3.56% (active) | -11.7% (active) | 18.6% | 7.05% (active) | -3.74% (active) | -14.6% (active) | 11.8% | –
COc1ccc(-c2nn(-c3cccc(Cl)c3)cc2-c2cc(-c3ccccc3)nc(N)n2)cc1 | 83.6% | 58.2% | 35.8% | 60.8% | 86% | 71.1% | 29.2% | – | 6.55% (active) | 41.1%
Cc1noc(C)c1CSc1ccccc1C(=O)N1CCN(c2cccc(C(F)(F)F)c2)CC1 | 85.1% | 66.7% | 80.2% | 67.5% | 91.3% | 84.9% | 68.8% | 77.5% | 67.6% | –
CNC(=O)c1cc(Oc2ccc3c(c2)sc2nc(-c4ccc(NC(=O)Nc5ccc(Cl)c(C(F)(F)F)c5)cc4)cn23)ccn1 | 75.4% | 77.3% | 87.3% | 73.9% | 81% | 82.8% | 80.6% | 83% | 64.2% | –
CNC(=O)c1cc(Oc2ccc3c(c2)sc2nc(-c4ccc(N)cc4)cn23)ccn1 | 35.8% | 40.9% | 29.4% | 43.8% | 57.4% | 29.1% | 43.9% | 26.7% | 15% | –
O=C(O)c1ccc(-n2cc(CNc3ccc(Oc4ccccc4)cc3)c(-c3ccccc3)n2)cc1 | 88.5% | 85.1% | 93.4% | 76.6% | 90.1% | 87.4% | 86.4% | 83.2% | -4.16% (active) | –
COc1cc(Cc2cc(-c3ccccc3)n[nH]c2=O)cc(OC)c1OC | 56.6% | 43.6% | 72.9% | 58.3% | 75.5% | 86.4% | 64.6% | 69% | 30.9% | –
Nc1cc(Br)c(-c2nn3c(CCC(=O)c4nc5ccccc5[nH]4)nnc3s2)c(Br)c1 | 100% | 95.5% | 97.7% | 71.1% | 117% | 99.8% | 95.4% | 65.6% | 84.9% | –
C(=N\Nc1ncnc2sc3c(c12)CCNC3)/c1cccc2ccccc12 | 109% | 92.7% | 82.4% | 74.4% | 104% | 47.9% | 92% | 98% | 48.1% | –
C=CCN(CC=C)C(=O)[C@H](CC)[C@@H]1CC[C@@H](C)[C@@H]([C@H](C)[C@@H](O)[C@@H](C)C(=O)[C@H](CC)C2O[C@]3(C=CC(=O)[C@]4(CC[C@@](C)([C@H]5CC[C@](O)(CC)[C@H](C)O5)O4)O3)[C@H](C)C[C@@H]2C)O1 (stereo partly drawn) | 22.1% | 12.8% | 19.8% | 0.66% (active) | 35.5% | 5.47% (active) | 13.7% | 22.2% | 28.8% | –
Clc1ccc(C2=NN=C3C(Cc4ccccc4)=Nc4ccccc4N3C2)cc1 | 105% | 86% | 83.2% | 63.1% | 68.4% | 63.2% | 55.4% | 68.5% | 61.3% | –
O=C(CCCSc1nc(-c2ccccc2)cc(-c2ccc(Cl)cc2)n1)NO | 16.4% | -10.5% (active) | 6.93% (active) | -26.4% (active) | 21.9% | -0.78% (active) | 2.37% (active) | -15.3% (active) | 11.2% | –
